From PubChem BioAssay (EPA / NIEHS)
Active and inactive are the calls of the source. The calls were made as follows: active = hit-call score of the fitted dose curve at least 0.9, where 1 is the maximum; inactive = score below 0.9.

Columns and labels:
[1] = CEETOX_H295R_CORTIC: CeeTox H295R High-throughput Steroidogenesis Assay for Corticosterone (CORTIC) (AID 2283437); conditions: actives raise or lower the signal;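 also: corticosterone secreted into medium quantified by mass spectrometry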;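 as to AC50: human H295R adrenal cells prestimulated with forskolin before chemical exposure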
Summary of the method: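 Corticosterone secreted into medium is measured by reverse-phase HPLC with tandem MS following liquid-liquid extraction. Cells are forskolin-stimulated (10 uM, 48 h) before 48 h test exposure; activity fitted in both directions against DMSO.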

[2] = CEETOX_H295R_CORTISOL: CeeTox H295R High-throughput Steroidogenesis Assay for Cortisol (AID 2283438); conditions: actives raise or lower the signal;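 also: cortisol secreted into medium quantified by LC-MS/MS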
Summary of the method: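 Forskolin 10 uM 48 h prestim → test cmpd in DMSO (0.1% final) 48 h → medium MTBE-extracted → LC-MS/MS cortisol vs 7-pt std curve. Gain/loss of signal fitted vs DMSO. MTT viability in same wells.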

[3] = CEETOX_H295R_DOC: CeeTox H295R High-throughput Steroidogenesis Assay for DOC (AID 2283439); conditions: actives raise or lower the signal
Summary of the method: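 Readout: 11-deoxycorticosterone in culture medium by reverse-phase C18 HPLC with ESI+ tandem MS after MTBE extraction. Cells: H295R, forskolin-primed (10 uM, 48 h), chemical-treated 48 h; DMSO 0.1% final. Activity fitted bidirectionally versus DMSO.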

[4] = CEETOX_H295R_ESTRADIOL: CeeTox H295R High-throughput Steroidogenesis Assay for Estradiol (AID 2283440); conditions: actives raise or lower the signal;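 also: estradiol secreted into medium quantified by LC-MS/MS after dansyl derivatisation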
Summary of the method: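 H295R cells pre-stimulated 48 h with 10 uM forskolin, then exposed 48 h to chemical in 0.1% DMSO. Medium estradiol quantified by MTBE extraction, dansyl derivatisation and HPLC-MS/MS; bidirectional fit versus DMSO; MTT viability required >/=70%.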

[5] = CEETOX_H295R_PROG: CeeTox H295R High-throughput Steroidogenesis Assay for Progesterone (PROG) (AID 2283442); conditions: actives raise or lower the signal;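 as to AC50: human H295R adrenal cells primed with 10 µM forskolin before dosing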
Summary of the method: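 H295R adrenal cells prestimulated 48 h with 10 uM forskolin, then exposed 48 h to test chemical in 0.1% DMSO. Progesterone in medium quantified by HPLC-MS/MS after MTBE extraction; viability checked by MTT in same wells.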

[6] = read-out: Tumor necrosis factor receptor superfamily member 6 (Homo sapiens) (UniProt P25445); experiment: LTEA_HepaRG_FAS: Life Technologies and Expression Analysis (LTEA) Assay for Fas cell surface death receptor (FAS) using HepaRG (AID 2283447); conditions: mRNA level, 48 h; actives raise or lower the signal
Summary of the method: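 FAS transcript level was measured by TaqMan qRT-PCR against three housekeeping genes after 48 h chemical exposure. Cells were HepaRG, 0.5% DMSO vehicle, with a top concentration of 100 uM and half-log dilutions over eight points, in duplicate.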

[7] = read-out: Cyclin D2 (CCND2), CCND2 (gene 894); experiment: LTEA_HepaRG_CCND2: Life Technologies and Expression Analysis (LTEA) Assay for Cyclin D2 (CCND2) using HepaRG (AID 2283449); conditions: mRNA level, 48 h; actives raise or lower the signal
Summary of the method: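 Read-out is CCND2 mRNA level measured by qRT-PCR in human HepaRG liver cells and normalised to three housekeeping genes. Chemicals were applied for 48 h at up to 100 uM, with gain or loss fitted relative to 0.5% DMSO.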

[8] = read-out: Cyclin Dependent Kinase Inhibitor 1A (CDKN1A), CDKN1A (gene 1026); experiment: LTEA_HepaRG_CDKN1A: Life Technologies and Expression Analysis (LTEA) Assay for Cyclin Dependent Kinase Inhibitor 1A (CDKN1A) using HepaRG (AID 2283450); conditions: mRNA level, 48 h; actives raise or lower the signal
Summary of the method: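 Differentiated HepaRG cells in serum-free induction medium, exposed 48 h in duplicate to eight half-log concentrations up to 100 uM in 0.5% DMSO. mRNA measured by TaqMan qRT-PCR, normalized to ACTB, GAPDH, POLR2A; bidirectional fit versus DMSO.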

[9] = read-out: Fatty acid synthase (Homo sapiens) (UniProt P49327); experiment: LTEA_HepaRG_FASN: Life Technologies and Expression Analysis (LTEA) Assay for Fatty Acid Synthase (FASN) using HepaRG (AID 2283448); conditions: mRNA level, 48 h; actives raise or lower the signal;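 as to AC50: differentiated human HepaRG liver cells in serum-free induction medium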
Summary of the method: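 FASN expression changes, up or down relative to 0.5% DMSO, were measured by qRT-PCR in human HepaRG cells after 48 h treatment with chemicals at eight concentrations (half-log steps from 100 uM).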

Measured: AC50

Sequence of Fatty acid synthase (Homo sapiens) (P49327 whole entry, looked up): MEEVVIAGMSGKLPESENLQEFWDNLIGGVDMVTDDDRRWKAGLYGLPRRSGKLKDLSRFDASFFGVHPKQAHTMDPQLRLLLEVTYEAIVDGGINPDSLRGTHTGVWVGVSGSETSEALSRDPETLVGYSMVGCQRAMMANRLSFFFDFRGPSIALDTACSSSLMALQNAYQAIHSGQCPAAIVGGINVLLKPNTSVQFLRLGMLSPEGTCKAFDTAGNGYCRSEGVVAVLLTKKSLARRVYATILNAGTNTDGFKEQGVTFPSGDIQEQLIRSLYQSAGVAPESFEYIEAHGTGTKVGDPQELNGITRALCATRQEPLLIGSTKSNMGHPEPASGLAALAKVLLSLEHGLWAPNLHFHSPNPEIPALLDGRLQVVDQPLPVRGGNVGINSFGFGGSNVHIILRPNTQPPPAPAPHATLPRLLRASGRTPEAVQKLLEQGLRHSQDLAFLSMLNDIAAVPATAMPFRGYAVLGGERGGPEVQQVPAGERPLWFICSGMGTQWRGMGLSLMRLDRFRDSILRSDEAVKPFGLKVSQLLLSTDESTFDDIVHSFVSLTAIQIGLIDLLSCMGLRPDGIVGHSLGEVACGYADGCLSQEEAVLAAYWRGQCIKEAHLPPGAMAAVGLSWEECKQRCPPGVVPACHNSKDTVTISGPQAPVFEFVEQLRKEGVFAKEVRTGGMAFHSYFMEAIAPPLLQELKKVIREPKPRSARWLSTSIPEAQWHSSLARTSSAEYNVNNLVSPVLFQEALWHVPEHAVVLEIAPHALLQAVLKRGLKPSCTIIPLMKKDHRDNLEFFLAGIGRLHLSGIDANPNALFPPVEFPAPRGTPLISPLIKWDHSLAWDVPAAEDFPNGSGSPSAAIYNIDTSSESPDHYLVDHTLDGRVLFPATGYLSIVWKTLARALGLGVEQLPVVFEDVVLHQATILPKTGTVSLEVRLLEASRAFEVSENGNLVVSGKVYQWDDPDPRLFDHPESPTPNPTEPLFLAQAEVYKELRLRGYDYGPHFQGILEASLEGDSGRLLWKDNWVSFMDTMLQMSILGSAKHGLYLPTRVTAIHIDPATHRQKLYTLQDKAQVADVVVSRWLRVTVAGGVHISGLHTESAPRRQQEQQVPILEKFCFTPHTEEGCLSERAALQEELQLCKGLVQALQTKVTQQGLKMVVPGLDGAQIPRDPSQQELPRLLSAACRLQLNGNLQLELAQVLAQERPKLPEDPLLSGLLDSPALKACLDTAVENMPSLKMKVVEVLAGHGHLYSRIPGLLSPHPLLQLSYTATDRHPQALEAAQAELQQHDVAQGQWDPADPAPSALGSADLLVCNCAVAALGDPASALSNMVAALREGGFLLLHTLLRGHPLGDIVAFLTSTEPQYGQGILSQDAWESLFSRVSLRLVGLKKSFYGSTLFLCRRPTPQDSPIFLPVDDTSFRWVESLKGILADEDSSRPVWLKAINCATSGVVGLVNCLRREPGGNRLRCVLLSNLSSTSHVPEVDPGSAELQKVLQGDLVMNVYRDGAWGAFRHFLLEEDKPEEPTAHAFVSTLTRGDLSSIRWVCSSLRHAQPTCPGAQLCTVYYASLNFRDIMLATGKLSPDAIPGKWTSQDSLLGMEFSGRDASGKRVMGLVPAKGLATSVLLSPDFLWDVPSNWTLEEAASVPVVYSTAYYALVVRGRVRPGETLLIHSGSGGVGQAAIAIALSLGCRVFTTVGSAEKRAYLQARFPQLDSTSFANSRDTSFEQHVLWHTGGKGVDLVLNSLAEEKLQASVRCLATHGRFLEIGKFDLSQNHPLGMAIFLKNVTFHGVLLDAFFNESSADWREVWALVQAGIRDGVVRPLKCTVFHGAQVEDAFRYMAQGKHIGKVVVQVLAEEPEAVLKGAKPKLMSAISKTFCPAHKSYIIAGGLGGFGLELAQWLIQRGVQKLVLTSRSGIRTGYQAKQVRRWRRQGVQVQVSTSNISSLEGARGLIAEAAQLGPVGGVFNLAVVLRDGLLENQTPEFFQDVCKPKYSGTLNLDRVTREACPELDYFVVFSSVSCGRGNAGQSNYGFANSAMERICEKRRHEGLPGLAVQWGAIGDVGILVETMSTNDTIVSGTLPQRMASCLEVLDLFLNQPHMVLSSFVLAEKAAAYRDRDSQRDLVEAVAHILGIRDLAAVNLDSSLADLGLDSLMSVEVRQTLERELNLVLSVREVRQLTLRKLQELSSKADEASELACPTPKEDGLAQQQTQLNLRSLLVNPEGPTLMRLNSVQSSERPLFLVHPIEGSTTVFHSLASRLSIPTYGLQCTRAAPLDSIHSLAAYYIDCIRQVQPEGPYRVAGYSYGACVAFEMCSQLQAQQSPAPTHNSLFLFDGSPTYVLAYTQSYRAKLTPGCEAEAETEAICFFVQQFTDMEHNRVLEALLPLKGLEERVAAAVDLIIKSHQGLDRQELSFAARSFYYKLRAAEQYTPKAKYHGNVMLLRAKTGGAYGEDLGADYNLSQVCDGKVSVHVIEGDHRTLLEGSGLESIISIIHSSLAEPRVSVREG

CC(C)Oc1cccc(NC(=O)c2ccccc2C(F)(F)F)c1
active: [2] 37.5 µM | [3] 7.26 µM | [5] 8.93 µM | [7] 0.0398 µM
not listed: [9]
inactive: all other assays above

CCNP(=S)(OC)O/C(C)=C/C(=O)OC(C)C (centres undefined)
active: [1] 50 µM | [3] 50 µM | [5] 50 µM
not listed: [9]
inactive: all other assays above

CCCCOCN(C(=O)CCl)c1c(CC)cccc1CC
inactive: [6] | [9] | [7] | [8]

CCN(CC)c1nc(C)cc(OP(=S)(OC)OC)n1
active: [1] 24.7 µM | [3] 36.2 µM | [4] 1.22 µM | [5] 45.8 µM | [9] 27.4 µM
inactive: [2] | [6] | [7] | [8]

CN/C(=N\[N+](=O)[O-])NCc1cnc(Cl)s1
inactive: [4] | [5] | [6] | [7] | [8]

CCCCC(C#N)(Cn1cncn1)c1ccc(Cl)cc1 (centres undefined)
active: [2] 0.832 µM | [3] 36.5 µM | [8] 50 µM
inactive: [1] | [5] | [6] | [7]

COc1cc(Cl)c(OC)cc1Cl
inactive: all assays above

O=C(Nc1ccccc1-c1ccc(Cl)cc1)c1cccnc1Cl
active: [3] 9.59 µM | [5] 13.1 µM
not listed: [9]
inactive: all other assays above

CNC(=O)Oc1cccc2ccccc12
inactive: [5] | [6] | [9] | [8]
active: [7] 0.0193 µM

COCC(=O)N(c1c(C)cccc1C)C(C)C(=O)OC (centres undefined)
active: [7] 0.0815 µM
inactive: [4] | [5] | [6] | [8]

O=C(O)c1c(Cl)ccc2cc(Cl)cnc12
inactive: [6] | [9] | [7] | [8]

COP(=O)(OC)O/C(C)=C/C(=O)N(C)C
inactive: [6] | [9] | [7] | [8]

O=c1n(Cl)c(=O)n(Cl)c(=O)n1Cl
inactive: [6] | [7] | [8]

Clc1cccc(C(Cl)(Cl)Cl)n1
inactive: [6] | [7] | [8]

COCC(C)N(C(=O)CCl)c1c(C)csc1C (centres undefined)
inactive: [6] | [8]

CCCCC(O)(Cn1cncn1)c1ccc(Cl)cc1Cl (centres undefined)
active: [6] 87.4 µM | [8] 35.4 µM
inactive: [7]

O=P(O)(O)CCCl
inactive: [6] | [9]
active: [8] 0.373 µM

COc1cc(OC)nc(NC(=O)NS(=O)(=O)c2ncccc2OCC(F)(F)F)n1
active: [7] 0.223 µM
inactive: [6] | [8]

CO/N=C(/C1=NOCCO1)c1ccccc1Oc1ncnc(Oc2ccccc2Cl)c1F
active: [6] 50 µM | [9] 62.7 µM | [8] 28.5 µM
inactive: [7]

CC1(C)C(C(=O)OC(C#N)c2cccc(Oc3ccccc3)c2)C1(C)C (centres undefined)
inactive: [6] | [9] | [7] | [8]

CNC(=O)N(C)c1nnc(C(C)(C)C)s1
inactive: [6] | [8]

CC(C)=CC1C(C(=O)OCc2coc(Cc3ccccc3)c2)C1(C)C (centres undefined)
inactive: [6] | [7] | [8]

CC(C)N1C(=O)c2ccccc2NS1(=O)=O
inactive: [6] | [7] | [8]

CC(C)C1(C)N=C(c2ncccc2C(=O)O)NC1=O (centres undefined)
inactive: [6] | [9] | [8]

Cc1cc(C)nc(Nc2ccccc2)n1
inactive: [6] | [8]

CC(C)N1C(=O)N(c2ccccc2)CSC1=NC(C)(C)C
active: [8] 85.2 µM
inactive: [6] | [9] | [7]

Cc1cnc(C2=NC(C)(C(C)C)C(=O)N2)c(C(=O)O)c1 (centres undefined)
inactive: [6] | [9] | [7] | [8]

OC(c1ccc(Cl)cc1)(c1ccc(Cl)cc1)C(Cl)(Cl)Cl
active: [6] 50 µM | [8] 83.7 µM

COC(=O)NS(=O)(=O)c1ccc(N)cc1
inactive: [6] | [9] | [7] | [8]

COC(=O)N(C(=O)N1CO[C@@]2(C(=O)OC)Cc3cc(Cl)ccc3C2=N1)c1ccc(OC(F)(F)F)cc1
inactive: [6] | [7] | [8]

N#Cc1c[nH]cc1-c1cccc2c1OC(F)(F)O2
inactive: [6] | [7] | [8]
active: [9] 1.51 µM

C=C(C)CN(CC)c1c([N+](=O)[O-])cc(C(F)(F)F)cc1[N+](=O)[O-]
inactive: [6] | [9] | [7] | [8]

Cn1c(-c2ccccc2)cc(-c2ccccc2)[n+]1C
inactive: [6] | [7]
active: [8] 50 µM

CS(=O)(=O)c1ccc(C(=O)C2C(=O)CCCC2=O)c([N+](=O)[O-])c1
inactive: [6] | [7] | [8]

CSC(=O)c1c(C(F)F)nc(C(F)(F)F)c(C(=O)SC)c1CC(C)C
inactive: [6] | [7] | [8]

Nc1c(Cl)c(Cl)nc(C(=O)O)c1Cl
inactive: [6] | [9] | [7] | [8]

COC(=O)c1c(C(F)F)nc(C(F)(F)F)c(C2=NCCS2)c1CC(C)C
inactive: [6] | [7] | [8]

CCNC(=O)NC(=O)C(C#N)=NOC
inactive: [9] | [7] | [8]

CCOc1nc(F)cc2nc(S(=O)(=O)Nc3c(Cl)cccc3Cl)nn12
inactive: [6] | [7] | [8]

CS(=O)(=O)c1cc(C(F)(F)F)ccc1C(=O)c1cnoc1C1CC1
inactive: [6] | [9] | [7] | [8]

CCOP(=O)(OCC)Oc1nc(Cl)c(Cl)cc1Cl
inactive: [6] | [7] | [8]

COc1ccc(-c2ccccc2)cc1NNC(=O)OC(C)C
inactive: [6] | [7] | [8]

Nc1c(Cl)c(F)nc(OCC(=O)O)c1Cl
inactive: [6] | [9] | [7] | [8]

C=CCOC(=O)C(C)(C)OC(=O)c1cc(-n2c(=O)cc(C(F)(F)F)n(C)c2=O)ccc1Cl
inactive: [6] | [7] | [8]

CN=C=S
inactive: [6] | [9] | [7] | [8]

Cc1ccc(N=CN(C)C=Nc2ccc(C)cc2C)c(C)c1
inactive: [6] | [8]
